Holding throughout (design): scale not given: direction of the effect not stated beside the values
Assay [1] deals with Protein translocase subunit SecA (Escherichia coli (strain K12)) (UniProt P10408). The assay is described as follows: Assay to Identify E. coli SecA ATPase Inhibitors. Format: functional. Conditions: 30 µM.
Assay [2] addresses T1, Ubiquitin-activating enzyme e1, putative (Leishmania donovani (strain BPK282A1)) (UniProt E9BSI1).
T1 sequence (whole entry): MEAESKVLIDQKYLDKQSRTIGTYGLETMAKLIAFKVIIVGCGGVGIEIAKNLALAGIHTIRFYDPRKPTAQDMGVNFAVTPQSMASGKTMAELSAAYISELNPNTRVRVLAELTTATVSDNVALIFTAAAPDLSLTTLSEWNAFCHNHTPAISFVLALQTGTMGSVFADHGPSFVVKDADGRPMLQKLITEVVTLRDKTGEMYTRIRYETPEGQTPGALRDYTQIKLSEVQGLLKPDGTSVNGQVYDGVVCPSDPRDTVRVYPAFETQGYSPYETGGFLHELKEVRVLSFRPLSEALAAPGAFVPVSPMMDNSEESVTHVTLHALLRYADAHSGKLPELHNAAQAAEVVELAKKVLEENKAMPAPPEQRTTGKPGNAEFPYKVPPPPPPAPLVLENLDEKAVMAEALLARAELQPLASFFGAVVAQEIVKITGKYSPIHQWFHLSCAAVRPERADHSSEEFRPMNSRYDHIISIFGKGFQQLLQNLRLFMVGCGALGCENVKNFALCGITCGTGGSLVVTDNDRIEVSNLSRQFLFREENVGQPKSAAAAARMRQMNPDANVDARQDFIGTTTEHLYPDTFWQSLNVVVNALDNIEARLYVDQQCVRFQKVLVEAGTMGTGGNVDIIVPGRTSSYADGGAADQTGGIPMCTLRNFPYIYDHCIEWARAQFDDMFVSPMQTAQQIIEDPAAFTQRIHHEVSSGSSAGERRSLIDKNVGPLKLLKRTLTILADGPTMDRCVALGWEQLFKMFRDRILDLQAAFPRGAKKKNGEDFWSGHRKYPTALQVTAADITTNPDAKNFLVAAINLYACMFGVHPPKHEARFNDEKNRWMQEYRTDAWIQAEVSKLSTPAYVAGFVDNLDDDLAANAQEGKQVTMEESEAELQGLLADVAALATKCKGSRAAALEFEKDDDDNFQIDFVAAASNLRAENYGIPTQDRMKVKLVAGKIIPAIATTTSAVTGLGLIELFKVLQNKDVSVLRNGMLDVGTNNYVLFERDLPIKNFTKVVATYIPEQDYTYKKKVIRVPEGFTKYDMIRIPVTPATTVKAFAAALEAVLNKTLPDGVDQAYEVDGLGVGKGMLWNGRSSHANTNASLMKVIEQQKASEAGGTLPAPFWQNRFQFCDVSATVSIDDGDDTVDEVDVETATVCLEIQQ
Put plainly: Leishmania donovani Ubiquitin Activating Enzyme (LdE1). Conditions: 30 µM. The class given is functional.

Assay [3] has as its target AMP-activated protein kinase, AMPK (Homo sapiens) (UniProt P54646+O43741+P54619+Q9UGJ0+Q9Y478+Q13131+Q9UGI9). The assay is described as follows: AMP-dependent Kinase enzyme assay. An in vitro enzyme assay that detects ADP turnover that is directly proportional to AMPK activity. This uses naive AMPK that is activated during the assay with MK-8722. The class given is functional. Conditions: 30 µM.

Assay [4] addresses Sialic acid-binding Ig-like lectin 9 (Homo sapiens) (UniProt Q9Y336). The assay is described as follows: Hs-Siglec9 ALPHAscreen SOP 20170721. Conditions: 10 µM.
Another assay has as its system Trypanosoma cruzi. Put plainly: Trypanosoma cruzi phosphomannomutase and mannose-1-phosphate guanylyltransferase assay. The class given is functional. Conditions: 10 µM.
The target in assay [5] is T2, Arginase-2, mitochondrial (Homo sapiens) (UniProt P78540).
T2 sequence (whole entry): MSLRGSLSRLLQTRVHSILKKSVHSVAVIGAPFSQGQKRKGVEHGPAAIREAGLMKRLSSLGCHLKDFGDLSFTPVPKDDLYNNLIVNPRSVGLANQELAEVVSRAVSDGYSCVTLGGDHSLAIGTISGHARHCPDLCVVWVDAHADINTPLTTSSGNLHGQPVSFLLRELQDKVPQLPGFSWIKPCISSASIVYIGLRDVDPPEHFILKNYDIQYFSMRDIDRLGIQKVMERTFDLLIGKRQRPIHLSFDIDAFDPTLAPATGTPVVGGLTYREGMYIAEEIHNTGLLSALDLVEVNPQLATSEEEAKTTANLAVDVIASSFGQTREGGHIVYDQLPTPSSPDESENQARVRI
Put plainly: in vitro enzyme assay to detect the production of urea directly proportional to the activity of Arginase II. Further: in the data most compounds retested in dose-response had high values. The class given is functional. To be noted: 33.3 µM.

Assay [6] concerns the target T3, Proteasome subunit beta (Trypanosoma cruzi) (UniProt O96673).
T3 sequence (whole entry): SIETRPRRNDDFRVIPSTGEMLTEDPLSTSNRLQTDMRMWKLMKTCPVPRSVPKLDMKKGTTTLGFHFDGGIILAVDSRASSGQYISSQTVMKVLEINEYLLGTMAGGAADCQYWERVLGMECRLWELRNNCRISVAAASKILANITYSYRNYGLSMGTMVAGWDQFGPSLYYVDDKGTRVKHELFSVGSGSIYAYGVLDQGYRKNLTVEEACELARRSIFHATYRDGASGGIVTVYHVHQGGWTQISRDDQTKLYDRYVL
The assay is described as follows: Trypanosoma cruzi proteasome chymotrypsin-like activity (TcProtChymo) assay. Further: in the data most compounds retested in dose-response had high values. The class given is functional. Conditions: 9.37 µM.

The species named for another assay is Homo sapiens. Put plainly: To identify inhibition of the IFN signalling (Jak-Stat) pathway via expression of an eGFP reporter gene under the control of an IFN-stimulated response element (ISRE) containing MxA promoter. Format: functional. Conditions: 30 µM.
The target in assay [7] is T4, Tyrosyl-tRNA synthetase, putative (Trypanosoma cruzi (strain CL Brener)) (UniProt Q4DSP6).
T4 sequence (whole entry): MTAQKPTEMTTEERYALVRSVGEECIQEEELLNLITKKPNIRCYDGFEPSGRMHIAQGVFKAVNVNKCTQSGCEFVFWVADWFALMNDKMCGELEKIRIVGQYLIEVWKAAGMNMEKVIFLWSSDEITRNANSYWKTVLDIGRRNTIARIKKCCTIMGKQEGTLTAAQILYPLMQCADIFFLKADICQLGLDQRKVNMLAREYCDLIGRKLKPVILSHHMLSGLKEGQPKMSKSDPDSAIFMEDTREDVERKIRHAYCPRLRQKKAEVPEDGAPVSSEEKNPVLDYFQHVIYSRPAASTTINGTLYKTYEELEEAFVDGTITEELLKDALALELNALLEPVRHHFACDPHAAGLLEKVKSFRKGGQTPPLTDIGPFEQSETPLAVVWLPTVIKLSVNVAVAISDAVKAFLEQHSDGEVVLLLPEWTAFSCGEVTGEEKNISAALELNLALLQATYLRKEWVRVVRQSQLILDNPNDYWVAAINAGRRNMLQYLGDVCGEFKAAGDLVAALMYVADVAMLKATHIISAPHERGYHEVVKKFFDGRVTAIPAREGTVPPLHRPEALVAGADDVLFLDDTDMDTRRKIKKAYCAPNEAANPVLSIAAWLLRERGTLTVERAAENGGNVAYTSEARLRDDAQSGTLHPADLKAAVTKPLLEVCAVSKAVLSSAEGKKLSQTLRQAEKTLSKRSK
Put plainly: Trypanosoma cruzi tyrosyl tRNA synthetase (TcYRS) _High Tyrosine SOP. Further: in the data most compounds retested in dose-response had high values. To be noted: 30 µM. The class given is functional.

Assay [8] concerns the target T4, Tyrosyl-tRNA synthetase, putative (Trypanosoma cruzi (strain CL Brener)). The assay is described as follows: Trypanosoma cruzi tyrosyl tRNA synthetase (TcYRS) SOP. The class given is functional. To be noted: 30 µM.
Assay [9] addresses Chromo domain-containing protein 1 (Saccharomyces cerevisiae (strain ATCC 204508 / S288c) (Baker's yeast)) (UniProt P32657). Put plainly: ScCHD-1 Enzyme Inhibition Assay. Further: in the data most compounds retested in dose-response had high values. Format: functional. Conditions: 30 µM.

For some of these results: Potency and affinity values are given separately.

Sialic acid-binding Ig-like lectin 9 (Homo sapiens), sequence (Q9Y336 whole entry): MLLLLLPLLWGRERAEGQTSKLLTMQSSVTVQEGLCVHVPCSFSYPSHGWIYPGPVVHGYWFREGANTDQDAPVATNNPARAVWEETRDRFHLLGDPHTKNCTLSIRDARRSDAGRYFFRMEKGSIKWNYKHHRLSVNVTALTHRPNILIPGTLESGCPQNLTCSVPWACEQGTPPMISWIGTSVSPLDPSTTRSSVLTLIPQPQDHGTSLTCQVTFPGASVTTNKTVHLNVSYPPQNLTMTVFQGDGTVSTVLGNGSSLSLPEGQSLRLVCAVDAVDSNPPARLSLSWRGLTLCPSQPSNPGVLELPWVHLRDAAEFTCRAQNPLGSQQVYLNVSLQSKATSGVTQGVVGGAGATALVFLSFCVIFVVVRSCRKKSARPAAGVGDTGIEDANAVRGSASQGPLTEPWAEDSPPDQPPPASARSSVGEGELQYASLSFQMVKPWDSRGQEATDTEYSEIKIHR
Chromo domain-containing protein 1 (Saccharomyces cerevisiae (strain ATCC 204508 / S288c) (Baker's yeast)), sequence (P32657 whole entry, the tested form may be a part): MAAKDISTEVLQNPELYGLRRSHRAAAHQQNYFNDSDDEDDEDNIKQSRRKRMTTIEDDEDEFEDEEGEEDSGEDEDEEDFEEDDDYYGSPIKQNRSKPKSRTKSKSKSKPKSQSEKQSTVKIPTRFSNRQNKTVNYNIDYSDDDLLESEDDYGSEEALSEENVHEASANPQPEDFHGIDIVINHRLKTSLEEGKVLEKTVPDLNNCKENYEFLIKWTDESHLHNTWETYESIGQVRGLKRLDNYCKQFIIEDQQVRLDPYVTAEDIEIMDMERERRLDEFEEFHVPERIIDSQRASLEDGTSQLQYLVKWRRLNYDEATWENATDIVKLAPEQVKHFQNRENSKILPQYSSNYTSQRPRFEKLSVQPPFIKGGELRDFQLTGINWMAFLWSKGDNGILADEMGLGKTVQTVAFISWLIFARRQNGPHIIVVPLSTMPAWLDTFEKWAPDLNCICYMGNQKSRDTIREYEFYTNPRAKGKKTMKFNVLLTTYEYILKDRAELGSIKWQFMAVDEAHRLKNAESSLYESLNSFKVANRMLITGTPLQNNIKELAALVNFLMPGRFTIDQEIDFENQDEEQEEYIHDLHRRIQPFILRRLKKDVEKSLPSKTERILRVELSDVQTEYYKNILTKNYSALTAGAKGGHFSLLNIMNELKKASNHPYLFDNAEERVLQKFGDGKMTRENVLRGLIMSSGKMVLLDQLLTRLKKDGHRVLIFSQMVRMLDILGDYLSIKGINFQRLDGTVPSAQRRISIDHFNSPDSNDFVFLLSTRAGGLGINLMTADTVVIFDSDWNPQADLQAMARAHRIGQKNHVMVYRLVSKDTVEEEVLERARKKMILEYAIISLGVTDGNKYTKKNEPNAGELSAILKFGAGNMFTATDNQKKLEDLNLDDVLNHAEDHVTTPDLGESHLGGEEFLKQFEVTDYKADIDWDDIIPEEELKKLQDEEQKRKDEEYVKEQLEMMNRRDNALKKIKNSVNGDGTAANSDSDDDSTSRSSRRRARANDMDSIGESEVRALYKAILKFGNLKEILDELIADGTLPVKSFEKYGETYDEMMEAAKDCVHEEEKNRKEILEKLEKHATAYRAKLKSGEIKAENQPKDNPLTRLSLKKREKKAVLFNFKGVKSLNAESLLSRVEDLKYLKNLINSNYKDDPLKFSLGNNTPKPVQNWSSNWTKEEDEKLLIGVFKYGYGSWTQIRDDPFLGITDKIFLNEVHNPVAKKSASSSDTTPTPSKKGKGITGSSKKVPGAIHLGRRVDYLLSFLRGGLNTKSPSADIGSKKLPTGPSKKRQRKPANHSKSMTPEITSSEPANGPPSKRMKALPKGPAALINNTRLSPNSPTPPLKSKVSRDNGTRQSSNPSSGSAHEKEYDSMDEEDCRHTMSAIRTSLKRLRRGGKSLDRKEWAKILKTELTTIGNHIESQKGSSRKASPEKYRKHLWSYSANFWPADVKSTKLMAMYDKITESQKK
Protein translocase subunit SecA (Escherichia coli (strain K12)), sequence (P10408 whole entry): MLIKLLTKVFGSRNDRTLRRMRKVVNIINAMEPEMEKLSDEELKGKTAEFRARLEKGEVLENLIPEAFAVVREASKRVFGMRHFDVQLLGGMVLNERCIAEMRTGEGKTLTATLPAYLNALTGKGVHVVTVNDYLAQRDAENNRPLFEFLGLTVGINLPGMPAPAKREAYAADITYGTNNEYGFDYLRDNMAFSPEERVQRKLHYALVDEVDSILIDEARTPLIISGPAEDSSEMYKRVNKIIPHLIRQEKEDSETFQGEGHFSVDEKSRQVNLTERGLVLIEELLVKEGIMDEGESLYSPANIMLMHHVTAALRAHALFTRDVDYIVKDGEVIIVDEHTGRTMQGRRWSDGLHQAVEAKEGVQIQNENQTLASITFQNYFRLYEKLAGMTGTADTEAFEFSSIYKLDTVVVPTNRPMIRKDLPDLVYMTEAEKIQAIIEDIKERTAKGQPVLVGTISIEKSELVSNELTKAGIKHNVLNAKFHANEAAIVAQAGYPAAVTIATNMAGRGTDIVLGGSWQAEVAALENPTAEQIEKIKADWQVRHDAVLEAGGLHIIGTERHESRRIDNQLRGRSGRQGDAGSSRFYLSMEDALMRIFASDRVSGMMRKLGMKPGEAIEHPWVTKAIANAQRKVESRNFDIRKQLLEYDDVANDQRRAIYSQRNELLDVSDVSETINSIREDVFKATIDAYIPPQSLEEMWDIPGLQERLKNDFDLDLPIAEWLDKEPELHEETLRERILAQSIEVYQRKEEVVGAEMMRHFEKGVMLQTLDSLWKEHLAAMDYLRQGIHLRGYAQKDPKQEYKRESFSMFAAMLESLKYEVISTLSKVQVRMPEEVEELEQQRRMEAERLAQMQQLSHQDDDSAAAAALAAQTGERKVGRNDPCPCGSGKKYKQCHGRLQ

Take `O=C(c1cncc(Br)c1)N1CCC(O)(Cn2ccc3ccncc32)CC1`: the Percent Effect was 1.79% in [1]; 1.35% in assay [2]; 12.2% in assay [3]; -0.489% in [4]; -7.91% with Trypanosoma cruzi; 1.62% in [5]. The Percent Effect is 9.52% in assay [6]; 9.61% in the assay listed under Homo sapiens; 1.07% in assay [7]; 1.3% in assay [8]; -12.2% in [9].

For the compound `CC(C)c1noc(CCC(=O)NC(C)c2nnc3n2CCCCC3)n1` (stereo unspecified), the Percent Effect is -2.21% in assay [1]; -2.7% in assay [2]; -3.53% in assay [3]; -8.65% in assay [4]; -1.47% with Trypanosoma cruzi; -2.23% in [5]. Besides, the Percent Effect in assay [6] was 2.83%; in the assay listed under Homo sapiens, -7.58%; in [7] it was -9.68%; in [8] it was 1.24%; in assay [9], 80%.

As for `CNC(=O)[C@H]1C[C@@H]2CN(C(=O)c3ccco3)C[C@@H]2N1S(C)(=O)=O`, the Percent Effect was -2.51% in assay [1]; 13.3% in assay [2]; -0.761% in [3]; -3.21% in [4]; 3.48% with Trypanosoma cruzi; 90.5% in assay [5]. The Percent Effect is 12.7% in [6]; -4.85% in the assay filed under Homo sapiens; 6.25% in [7]; 17.5% in [8]; -6.67% in assay [9].

With `Cc1c(C(=O)NCC(C)C)nnn1-c1cccc2c1CCN(C)C2`, the Percent Effect in assay [1] is -4.34%; in [2] it was 2.63%; in [3], 0.913%; in assay [4] it was 2.87%; in the assay with Trypanosoma cruzi, -0.682%; in assay [5], -2.37%. Also, the Percent Effect in [6] was 11.2%; in the assay listed under Homo sapiens, 18.4%; in assay [7] it was 5.32%; in assay [8], 15.6%; in [9], -0.534%.

In the case of `Cc1ccccc1NS(=O)(=O)c1cc2c(c(C(=O)O)c1)OCCO2`, the Percent Effect in assay [1] was -8.46%; in assay [2], 7.89%; in assay [3], 0.578%; in assay [4], -1.17%; in the assay with Trypanosoma cruzi, -7.19%; in assay [5], -6.47%. For the same compound, the Percent Effect was found to be 5.67% in assay [6]; 2.34% in the assay filed under Homo sapiens; 2.46% in [7]; 1.24% in assay [8]; 3.8% in assay [9].

`O=C(Nc1ccc(F)cc1F)Nc1c[nH]c(=O)[nH]c1=O`: the Percent Effect was 0.161% in assay [1]; 10.4% in [2]; 5.76% in assay [3]; -2.96% in assay [4]; -5.03% with Trypanosoma cruzi; 0.645% in assay [5]. Also, the Percent Effect in assay [6] is 6.09%; in the assay filed under Homo sapiens, 8.21%; in assay [7] it was -1.06%; in assay [8] it was 3.85%; in assay [9], -9.44%.

As for `CN(Cc1nccn1CC(F)(F)F)C(=O)c1ccc(F)c(F)c1`, the Percent Effect in assay [1] is -4.78%; in [2], 5.26%; in [3], 7.84%; in assay [4], 5.27%; with Trypanosoma cruzi it was -1.46%; in assay [5], 0%. Moreover, the Percent Effect in [6] worked out at 10.4%; in the assay filed under Homo sapiens, 4.07%; in assay [7], 4.25%; in [8] it was 13%; in assay [9], 26.9%.

In the case of `CCc1noc(CN2CCN(C(=O)N(C)C)CC2)n1`, the Percent Effect in [1] was -5.22%; in assay [2] it was -2.53%; in assay [3], 7.62%; in [4], 3.9%; in the assay on Trypanosoma cruzi, -5.38%; in [5] it was 0.38%. Also, the Percent Effect in assay [6] is 4.83%; in the assay listed under Homo sapiens it was 23.4%; in [7] it was -5.42%; in [8] it was -16.5%; in assay [9] it was -4.89%.

Take `CO[C@H]1CN(Cc2cccc(C#N)c2)[C@@H]2COC[C@H]12`: the Percent Effect was -3.41% in assay [1]; 8% in [2]; -0.964% in assay [3]; 2.51% in assay [4]; 0.965% with Trypanosoma cruzi; -48.9% in assay [5]. In addition, the Percent Effect in [6] was 7.52%; in the assay filed under Homo sapiens, -21.7%; in assay [7], 5.21%; in assay [8], 22.5%; in assay [9], -5.96%.

Take `CCOc1cc(C)ccc1NC(=O)N(C)Cc1cnn(C)c1`: the Percent Effect is -3.73% in assay [1]; 10.8% in assay [2]; -11.8% in [3]; 16.5% in assay [4]; 4.81% in the assay with Trypanosoma cruzi; 0.401% in [5]. In addition, the Percent Effect in assay [6] is -2.52%; in the assay listed under Homo sapiens, 11.9%; in assay [7], 6.4%; in assay [8], 16.1%; in assay [9], -9.07%.

Turning to `CC(c1ccccc1)n1c(SCC(=O)O)nnc1-c1ccccc1Cl` (stereo unspecified), the Percent Effect in [1] is -3.8%; in assay [2] it was 15.3%; in [3], -8.09%; in assay [4] it was 28.7%; with Trypanosoma cruzi, 4.57%; in assay [5] it was -3.53%. Further, the Percent Effect in assay [6] was 9.65%; in the assay listed under Homo sapiens, 13.3%; in [7], 4.21%; in assay [8], 12.8%; in assay [9], -5.19%.

The values above are taken from ChEMBL document CHEMBL3988442, “University of Dundee, Small-Polar-MMV Screening Library” (2021).
